This passage reports growth results from PubChem BioAssay (NCI).

Among the test systems are SK-MEL-2 melanoma; EKVX NSCLC; SN12C renal; UO-31 renal; TK-10 renal; ACHN renal; A498 renal; CCRF-CEM leukemia; MOLT-4 leukemia; SR leukemia; OVCAR-8 ovarian; OVCAR-5 ovarian; OVCAR-4 ovarian; SK-OV-3 ovarian; IGROV1 ovarian; OVCAR-3 ovarian; HS 578T breast; NCI/ADR-RES ovarian; RPMI-8226 leukemia.
What all share (experiment): NCI-60 one-dose screen, 48 h (100 = growth as untreated, 0 = no growth, -100 = all killed)
Conditions in all cases: 10 µM unless noted

Molecules are shown by their SMILES. Compounds without any hit were thinned out: in the full panel of roughly 83,000, 20% have a hit.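 Results are percent growth after 48 hours of single-concentration exposure. 100 means growth as in untreated cells, lower positive values show inhibition; negative values down to -100 show cell death.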 A number with no mark means an inactive call. Active and inactive are the calls of the source. The calls were made as follows: active = growth percent below 10; inactive = the rest.

For the molecule `Nc1n[nH]c2cccc(C#Cc3cccc(NC(=O)c4cccc(C(F)(F)F)c4)c3)c12`, the growth was 8.52% (active) in the assay on SK-MEL-2 melanoma; 65.4% with EKVX NSCLC; 40.7% in the assay on SN12C renal; 3.58% (active) in the assay with UO-31 renal; 41% in the assay on TK-10 renal; 28.6% in the assay with ACHN renal. Besides, the growth in the assay on A498 renal was 14.9%; in the assay with CCRF-CEM leukemia, 28.8%; in the assay with MOLT-4 leukemia it was 27.3%; in the assay on SR leukemia, 27.2%; in the assay on OVCAR-8 ovarian it was 47.2%; in the assay on OVCAR-5 ovarian it was 31.3%. The growth was 44.1% with OVCAR-4 ovarian; 46.3% in the assay on SK-OV-3 ovarian; -7.33% (active) in the assay on IGROV1 ovarian; 49.2% with OVCAR-3 ovarian; -0.652% (active) with HS 578T breast; 43.2% in the assay with NCI/ADR-RES ovarian.
For `CS(=O)(=O)OCC(COS(C)(=O)=O)C(c1ccccc1)c1ccccc1`, the growth with SK-MEL-2 melanoma was 123%; in the assay with EKVX NSCLC, 99.1%; in the assay on SN12C renal, 89.2%; in the assay on UO-31 renal it was 91.2%; in the assay on TK-10 renal, 110%; in the assay on ACHN renal, 107%. Further, the growth with A498 renal is 93.3%; in the assay with CCRF-CEM leukemia, 99.6%; in the assay on MOLT-4 leukemia, 75.7%; with SR leukemia, 74.7%; in the assay on OVCAR-8 ovarian, 118%; with OVCAR-5 ovarian, 110%. Moreover, the growth with OVCAR-4 ovarian was 106%; with SK-OV-3 ovarian, 101%; with IGROV1 ovarian it was 102%; in the assay on OVCAR-3 ovarian, 127%; with HS 578T breast, 104%; with NCI/ADR-RES ovarian it was 99%.
Regarding `CC(C(C(=O)N1CCCCC1)N1CCCCC1)N1CCCCC1` (stereo unspecified), the growth in the assay with SK-MEL-2 melanoma was 111%; with EKVX NSCLC, 112%; in the assay with SN12C renal, 102%; in the assay on UO-31 renal, 94.9%; with TK-10 renal, 101%; with ACHN renal it was 116%. Also, the growth is 119% in the assay on A498 renal; 116% with CCRF-CEM leukemia; 79.8% with MOLT-4 leukemia; 71.3% in the assay with SR leukemia; 105% in the assay on OVCAR-8 ovarian; 117% with OVCAR-5 ovarian. Further, the growth with OVCAR-4 ovarian is 116%; with SK-OV-3 ovarian, 103%; in the assay with IGROV1 ovarian it was 160%; in the assay with OVCAR-3 ovarian, 119%; in the assay with HS 578T breast, 103%; in the assay on NCI/ADR-RES ovarian, 112%.
Consider `COc1ccccc1S(=O)(=O)Nc1ccc2c3c(cc(-c4ccoc4)nc13)C(=O)N2C`, for which the growth in the assay with SK-MEL-2 melanoma is 74.8%; in the assay with EKVX NSCLC, 66.4%; with SN12C renal, 82.3%; with UO-31 renal, 39.9%; with TK-10 renal it was 37.5%; in the assay on ACHN renal, 70.6%. Besides, the growth with A498 renal was 71.7%; in the assay with CCRF-CEM leukemia it was 76.5%; in the assay with MOLT-4 leukemia, 75.8%; in the assay on SR leukemia it was 59.2%; in the assay with OVCAR-8 ovarian, 70.5%; in the assay on OVCAR-5 ovarian it was 76.3%. For the same molecule, the growth in the assay on OVCAR-4 ovarian was 55.1%; in the assay on SK-OV-3 ovarian it was 59.3%; in the assay on IGROV1 ovarian, 62%; with OVCAR-3 ovarian, 74%; in the assay on HS 578T breast it was 56.2%; with NCI/ADR-RES ovarian, 55.1%.
In the case of `CN(C)c1ccc(/C=N/N=C(N)N)cc1`, the growth is 78.6% in the assay with SK-MEL-2 melanoma; 89.3% in the assay with EKVX NSCLC; 82.3% in the assay on SN12C renal; 72.5% in the assay on UO-31 renal; 106% with TK-10 renal; 98.5% in the assay on ACHN renal. In addition, the growth is 17.7% in the assay with A498 renal; 104% in the assay with CCRF-CEM leukemia; 83.2% in the assay on MOLT-4 leukemia; 54.8% with SR leukemia; 91.1% with OVCAR-8 ovarian; 116% in the assay on OVCAR-5 ovarian. Besides, the growth in the assay on OVCAR-4 ovarian is 81.9%; in the assay with SK-OV-3 ovarian, 82.5%; with IGROV1 ovarian, 69.8%; in the assay on OVCAR-3 ovarian, 66.3%; in the assay on HS 578T breast it was 78.2%; in the assay with NCI/ADR-RES ovarian, 50.5%.
Consider `NS(=O)(=O)c1ccc(-n2nc(-c3ccc(Cl)cc3)ccc2=O)cc1`, for which the growth in the assay with SK-MEL-2 melanoma is 86.1%; with EKVX NSCLC, 99.7%; in the assay with SN12C renal it was 109%; in the assay on UO-31 renal it was 91.7%; in the assay with TK-10 renal it was 123%; in the assay on ACHN renal, 101%. Further, the growth with A498 renal was 102%; in the assay on CCRF-CEM leukemia, 86.4%; with MOLT-4 leukemia, 96.4%; in the assay on SR leukemia, 64.4%; in the assay with RPMI-8226 leukemia, 99%; in the assay on OVCAR-8 ovarian it was 102%. The growth in the assay with OVCAR-5 ovarian was 99.9%; with OVCAR-4 ovarian, 100%; with OVCAR-3 ovarian, 106%; in the assay with HS 578T breast it was 88.2%; with NCI/ADR-RES ovarian it was 68.4%.
`CN(C)c1ccc(/C=N/n2c(-c3cc(F)c(Cl)cc3Cl)nn(CN3CCOCC3)c2=S)cc1`: the growth with SK-MEL-2 melanoma was 104%; with EKVX NSCLC, 107%; in the assay with SN12C renal, 103%; in the assay on UO-31 renal, 69.1%; in the assay on TK-10 renal, 107%; in the assay on ACHN renal it was 98.6%. Besides, the growth was 77.9% in the assay on A498 renal; 92.4% in the assay on CCRF-CEM leukemia; 88.8% with MOLT-4 leukemia; 83.6% with SR leukemia; 97.2% in the assay with RPMI-8226 leukemia; 104% with OVCAR-8 ovarian. The growth with OVCAR-5 ovarian was 92.8%; in the assay on OVCAR-4 ovarian, 106%; with IGROV1 ovarian, 104%; with HS 578T breast, 110%; in the assay with NCI/ADR-RES ovarian, 97.3%.
In the case of `Cc1cc(NCCN(C(C)C)C(C)C)nc(/N=C(\N)Nc2ccc(Cl)c(C(F)(F)F)c2)n1`, the growth with SK-MEL-2 melanoma is -89.4% (active); with EKVX NSCLC, -17.5% (active); in the assay on SN12C renal it was -45.6% (active); in the assay with UO-31 renal, -90.9% (active); with TK-10 renal it was -80.6% (active); with ACHN renal, -81.1% (active). The growth with A498 renal was -88.8% (active); in the assay with CCRF-CEM leukemia it was -68% (active); with MOLT-4 leukemia it was -69.2% (active); in the assay on RPMI-8226 leukemia, -65.7% (active); in the assay with OVCAR-8 ovarian, -79.2% (active); with OVCAR-5 ovarian it was -55.5% (active). The growth in the assay with OVCAR-4 ovarian is -68.2% (active); with SK-OV-3 ovarian it was -82% (active); with OVCAR-3 ovarian, -73.6% (active); in the assay with HS 578T breast, -48.5% (active); with NCI/ADR-RES ovarian, -41.1% (active).
